# This is one part of a sample in which the strongest signals are shown more often than they occur.
# Legend:
# Assay in all cases: glycan array binding signal (z-score within array); higher = stronger binding
# [1] = test system: Fuc(a1-2)[GalNAc(a1-3)]Gal(b1-4)GlcNAc; conditions: glycan notation: IUPAC condensed, linker removed
# In short: (§1)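 Glycan array binding is given as a within-array Z-score, which can be read as non-binding when negative. The arrays, 3228 of them, came from the Consortium for Functional Glycomics database and were retained only where the protein sequence was available. Z-scores were averaged across arrays of the same protein sequence at different concentrations or buffers and across linkers.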
# [2] = test system: Fuc(a1-2)[GalNAc(a1-3)]Gal(b1-4)[Fuc(a1-3)]GlcNAc(b1-3)GalNAc; conditions: glycan notation: IUPAC condensed, linker removed
# In short: as §1
# [3] = test system: Fuc(a1-2)[GalNAc(a1-3)]Gal(b1-4)[Fuc(a1-3)]GlcNAc; conditions: glycan notation: IUPAC condensed, linker removed
# In short: as §1
# [4] = test system: Fuc(a1-3)[Gal(b1-4)]GlcNAc(b1-2)Man(a1-6)[Gal(b1-4)GlcNAc(b1-2)Man(a1-3)]Man(b1-4)GlcNAc(b1-4)GlcNAc; conditions: glycan notation: IUPAC condensed, linker removed
# In short: as §1
# [5] = test system: Fuc(a1-2)[GalNAc(b1-3)]Gal; conditions: glycan notation: IUPAC condensed, linker removed
# In short: as §1
# [6] = test system: Fuc(a1-3)[Gal(b1-4)]Glc6S; conditions: glycan notation: IUPAC condensed, linker removed
# In short: as §1
# [7] = test system: Fuc(a1-2)[GalNAc(a1-4)]Gal(b1-4)GlcNAc; conditions: glycan notation: IUPAC condensed, linker removed
# In short: as §1
# [8] = test system: Fuc(a1-2)[GalNAc(a1-3)]Gal; conditions: glycan notation: IUPAC condensed, linker removed
# In short: as §1
# [9] = test system: Fuc(a1-3)[Gal(b1-4)]GlcNAc(b1-2)Man; conditions: glycan notation: IUPAC condensed, linker removed; mutation: R125K
# In short: as §1
# [10] = test system: Fuc(a1-2)[GalNAc(a1-3)]Gal(b1-4)Glc; conditions: glycan notation: IUPAC condensed, linker removed
# In short: as §1
# Chain of PILRb (Mus musculus), Q2YSF2 (Q2YSF2 entry or part of it): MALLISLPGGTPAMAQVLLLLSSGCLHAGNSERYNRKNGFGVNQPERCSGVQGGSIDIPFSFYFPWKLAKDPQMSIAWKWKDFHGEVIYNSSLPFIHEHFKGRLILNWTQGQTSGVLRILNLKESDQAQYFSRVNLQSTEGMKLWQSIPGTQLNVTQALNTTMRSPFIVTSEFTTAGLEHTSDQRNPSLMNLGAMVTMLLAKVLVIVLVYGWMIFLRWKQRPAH
# Chain of Aggrecan (Rattus norvegicus), NP_071526 (chain, as listed by the source): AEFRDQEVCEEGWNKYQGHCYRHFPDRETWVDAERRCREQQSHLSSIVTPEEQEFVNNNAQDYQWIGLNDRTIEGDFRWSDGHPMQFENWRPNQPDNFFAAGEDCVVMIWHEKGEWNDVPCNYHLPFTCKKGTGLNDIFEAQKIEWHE
# Chain of 6RG (Lolium perenne) (chain, as listed by the source): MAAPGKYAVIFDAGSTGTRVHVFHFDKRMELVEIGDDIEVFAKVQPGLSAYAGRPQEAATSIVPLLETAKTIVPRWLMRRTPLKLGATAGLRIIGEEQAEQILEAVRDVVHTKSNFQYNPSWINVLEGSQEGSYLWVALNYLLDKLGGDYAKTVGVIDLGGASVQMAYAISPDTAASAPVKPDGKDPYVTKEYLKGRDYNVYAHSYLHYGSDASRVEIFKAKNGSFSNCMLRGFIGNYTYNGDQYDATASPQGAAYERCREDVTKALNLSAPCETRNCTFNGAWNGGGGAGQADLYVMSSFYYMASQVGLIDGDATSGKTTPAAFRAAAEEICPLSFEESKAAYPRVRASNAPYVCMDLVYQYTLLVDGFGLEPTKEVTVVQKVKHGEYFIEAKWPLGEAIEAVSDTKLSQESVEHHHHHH
# Chain of CHI3L1 (Homo sapiens), P36222 (P36222 whole entry): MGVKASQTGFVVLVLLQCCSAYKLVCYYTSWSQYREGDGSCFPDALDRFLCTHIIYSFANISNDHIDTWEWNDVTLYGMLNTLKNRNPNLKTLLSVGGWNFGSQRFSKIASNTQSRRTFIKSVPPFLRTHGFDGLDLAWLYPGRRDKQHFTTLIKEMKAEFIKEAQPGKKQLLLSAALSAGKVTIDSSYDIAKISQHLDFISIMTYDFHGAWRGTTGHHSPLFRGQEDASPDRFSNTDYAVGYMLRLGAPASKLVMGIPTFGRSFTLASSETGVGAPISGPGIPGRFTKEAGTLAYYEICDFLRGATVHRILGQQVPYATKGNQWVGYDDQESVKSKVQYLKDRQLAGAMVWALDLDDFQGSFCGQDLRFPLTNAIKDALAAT
# Chain of 6RG (Lolium perenne), B9U140 (B9U140 entry or part of it): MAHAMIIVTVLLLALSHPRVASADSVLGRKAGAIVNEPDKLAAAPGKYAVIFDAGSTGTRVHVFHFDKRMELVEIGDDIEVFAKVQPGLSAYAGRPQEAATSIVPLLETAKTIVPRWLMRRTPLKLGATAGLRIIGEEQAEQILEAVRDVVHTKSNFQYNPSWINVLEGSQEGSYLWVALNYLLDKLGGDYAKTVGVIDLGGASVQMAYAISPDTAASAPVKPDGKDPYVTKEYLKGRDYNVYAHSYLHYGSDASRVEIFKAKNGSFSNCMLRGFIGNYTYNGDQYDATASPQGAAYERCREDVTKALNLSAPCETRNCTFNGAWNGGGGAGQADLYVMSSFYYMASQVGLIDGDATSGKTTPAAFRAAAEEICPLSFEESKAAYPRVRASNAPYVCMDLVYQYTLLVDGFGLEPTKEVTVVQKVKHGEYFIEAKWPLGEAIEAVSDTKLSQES
# Chain of Neurocan (Homo sapiens), O14594 (O14594 other isoform, or with tags, fused parts or gaps): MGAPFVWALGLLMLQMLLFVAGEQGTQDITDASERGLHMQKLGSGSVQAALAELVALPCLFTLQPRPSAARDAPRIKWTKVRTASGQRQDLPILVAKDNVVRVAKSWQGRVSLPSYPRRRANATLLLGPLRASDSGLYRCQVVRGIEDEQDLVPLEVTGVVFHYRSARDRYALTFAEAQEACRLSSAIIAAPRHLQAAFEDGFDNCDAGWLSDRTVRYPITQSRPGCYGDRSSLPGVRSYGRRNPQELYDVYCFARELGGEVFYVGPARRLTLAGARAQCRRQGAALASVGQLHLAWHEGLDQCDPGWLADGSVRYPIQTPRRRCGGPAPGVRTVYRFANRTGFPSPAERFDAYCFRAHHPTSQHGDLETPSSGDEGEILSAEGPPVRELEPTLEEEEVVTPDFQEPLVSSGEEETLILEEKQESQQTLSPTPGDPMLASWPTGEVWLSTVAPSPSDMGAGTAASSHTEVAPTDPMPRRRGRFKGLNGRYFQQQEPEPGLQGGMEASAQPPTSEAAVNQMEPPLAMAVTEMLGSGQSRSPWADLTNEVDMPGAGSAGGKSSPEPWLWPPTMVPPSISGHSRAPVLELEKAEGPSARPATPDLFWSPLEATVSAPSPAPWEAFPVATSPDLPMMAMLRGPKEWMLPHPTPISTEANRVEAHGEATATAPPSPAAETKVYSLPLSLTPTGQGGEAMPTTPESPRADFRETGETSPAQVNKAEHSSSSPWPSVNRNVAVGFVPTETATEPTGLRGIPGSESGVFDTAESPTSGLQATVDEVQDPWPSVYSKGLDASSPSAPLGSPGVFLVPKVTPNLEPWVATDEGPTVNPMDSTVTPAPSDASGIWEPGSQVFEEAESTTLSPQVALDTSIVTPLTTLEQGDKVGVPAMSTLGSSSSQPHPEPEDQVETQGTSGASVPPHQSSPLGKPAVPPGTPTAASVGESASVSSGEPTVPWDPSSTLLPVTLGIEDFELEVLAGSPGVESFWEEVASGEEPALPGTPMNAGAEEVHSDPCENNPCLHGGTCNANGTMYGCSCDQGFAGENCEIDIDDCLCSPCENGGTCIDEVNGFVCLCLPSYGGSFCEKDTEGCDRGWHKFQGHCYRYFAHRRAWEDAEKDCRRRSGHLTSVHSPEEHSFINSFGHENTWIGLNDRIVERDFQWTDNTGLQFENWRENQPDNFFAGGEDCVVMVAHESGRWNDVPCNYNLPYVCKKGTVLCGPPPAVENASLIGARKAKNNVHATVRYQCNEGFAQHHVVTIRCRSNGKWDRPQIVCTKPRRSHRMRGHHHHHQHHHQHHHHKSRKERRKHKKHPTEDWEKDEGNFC
# Chain of Avaren (Actinomycete K97) (chain, as listed by the source): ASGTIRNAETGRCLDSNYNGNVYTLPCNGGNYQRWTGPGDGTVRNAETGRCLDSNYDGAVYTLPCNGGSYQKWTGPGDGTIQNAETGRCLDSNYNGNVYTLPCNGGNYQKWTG
# Chain of wLAT-1A (Homo sapiens), Q01650 (Q01650 whole entry): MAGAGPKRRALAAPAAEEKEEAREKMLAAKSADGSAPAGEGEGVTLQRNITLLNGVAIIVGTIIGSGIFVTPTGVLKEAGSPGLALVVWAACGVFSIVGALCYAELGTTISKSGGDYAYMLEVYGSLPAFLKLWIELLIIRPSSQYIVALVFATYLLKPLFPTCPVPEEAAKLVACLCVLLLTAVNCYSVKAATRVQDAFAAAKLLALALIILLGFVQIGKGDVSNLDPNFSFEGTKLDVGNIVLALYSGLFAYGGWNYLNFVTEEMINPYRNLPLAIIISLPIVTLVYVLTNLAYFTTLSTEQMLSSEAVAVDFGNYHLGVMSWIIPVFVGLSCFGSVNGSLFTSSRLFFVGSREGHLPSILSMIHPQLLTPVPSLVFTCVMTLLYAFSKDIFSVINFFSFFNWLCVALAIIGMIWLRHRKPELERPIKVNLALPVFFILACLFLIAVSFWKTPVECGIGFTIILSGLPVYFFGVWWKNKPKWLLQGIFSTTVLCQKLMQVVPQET
substance,measurement,setting,value
"6RG (Lolium perenne), B9U140",glycan array binding signal (z-score),[1],-0.075
"PILRb (Mus musculus), Q2YSF2",glycan array binding signal (z-score),[2],11.4
same,glycan array binding signal (z-score),[3],2.67
same,glycan array binding signal (z-score),[4],-0.477
"CHI3L1 (Homo sapiens), P36222",glycan array binding signal (z-score),[5],0.059
same,glycan array binding signal (z-score),[6],-0.082
Avaren (Actinomycete K97),glycan array binding signal (z-score),[7],-0.123
"Neurocan (Homo sapiens), O14594",glycan array binding signal (z-score),[8],-0.021
MpAFP RI GFP (Marinomonas primoryensis),glycan array binding signal (z-score),[8],-0.389
"Aggrecan (Rattus norvegicus), NP_071526",glycan array binding signal (z-score),[3],0.401
same,glycan array binding signal (z-score),[5],17.3
"Siglec-8 (Homo sapiens), Q9NYZ4",glycan array binding signal (z-score),[1]; mutation: R125K,-0.376
same,glycan array binding signal (z-score),[9],-0.3
"wLAT-1A (Homo sapiens), Q01650",glycan array binding signal (z-score),[10],0.692
6RG (Lolium perenne),glycan array binding signal (z-score),[7],-0.148
same,glycan array binding signal (z-score),[4],-0.247
